# Assay results as given in PubChem BioAssay.
# Active and inactive are the calls of the source.
# Columns and labels:
# [1] = optical density shifts of acrAB sulA E. coli – strain DRC41, OD650, 48 h, E. coli filamentation inducer project, primary screen (AID 1152); details: higher = more signal, called active from +8 up or from −8 down;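 note: E. coli MC1000 strain DRC41 lacking acrAB efflux pump and sulA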
# [2] = probe aLefty1 binding on compound microarray – biochemical, small-molecule microarray, 635/667 nm fluorescence, primary screen (AID 1153); details: higher = more signal;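 note: score merges spot fluorescence with signal-to-noise ratio from the scanned slide images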
# [3] = plasmodial surface anion channel blockers, osmotic lysis – cell-based, P. falciparum Indochina, OD700, 1 h, primary screen (AID 1154); details: P. falciparum Indochina infected RBC osmotic lysis, higher = more signal, called active from +8 up or from −8 down
# [4] = plasmodial surface anion channel blockers, osmotic lysis – cell-based, P. falciparum Indochina, OD700, 2 h, primary screen (AID 1155);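 note: lysis reports solute entry through the parasite surface anion channel PSAC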; details: P. falciparum Indochina infected erythrocytes, higher = more signal, called active from +8 up or from −8 down
# [5] = changes in parasitized red cell lysis, either direction – P. falciparum Indochina, OD700, 3 h, PSAC antagonist project, primary screen (AID 1156); details: P. falciparum-infected erythrocytes, osmotic lysis, higher = more signal, called active from +8 up or from −8 down
# [6] = plasmodial surface anion channel blockers, osmotic lysis – cell-based, P. falciparum Indochina, OD700, 18 h, primary screen (AID 1157); details: P. falciparum Indochina infected erythrocytes, osmotic lysis OD700, 18 h; higher = more signal, called active from +8 up or from −8 down
# [7] = S6 kinase pathway phospho-S6 level changes – cell-based, A549, cytoblot, luminescence, serum-stimulated, primary screen (AID 1158); details: 5 h, higher = more signal;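 note: serum-stimulated A549 lung adenocarcinoma cells; signal is phosphorylated S6 detected by cytoblot immunostaining with HRP secondary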
# [8] = target: NADPH oxidase 2 (Homo sapiens) (UniProt P04839); test: compounds shifting NOX2 Amplex Red fluorescence – cell-based, HEK293-NOX2, PMA-stimulated, NOX inhibitor project, primary screen (AID 1159); details: 45 min, higher = more signal, called active from +8 up or from −8 down; note: test concentration not given here
# NADPH oxidase 2 (Homo sapiens), sequence (P04839 whole entry, looked up): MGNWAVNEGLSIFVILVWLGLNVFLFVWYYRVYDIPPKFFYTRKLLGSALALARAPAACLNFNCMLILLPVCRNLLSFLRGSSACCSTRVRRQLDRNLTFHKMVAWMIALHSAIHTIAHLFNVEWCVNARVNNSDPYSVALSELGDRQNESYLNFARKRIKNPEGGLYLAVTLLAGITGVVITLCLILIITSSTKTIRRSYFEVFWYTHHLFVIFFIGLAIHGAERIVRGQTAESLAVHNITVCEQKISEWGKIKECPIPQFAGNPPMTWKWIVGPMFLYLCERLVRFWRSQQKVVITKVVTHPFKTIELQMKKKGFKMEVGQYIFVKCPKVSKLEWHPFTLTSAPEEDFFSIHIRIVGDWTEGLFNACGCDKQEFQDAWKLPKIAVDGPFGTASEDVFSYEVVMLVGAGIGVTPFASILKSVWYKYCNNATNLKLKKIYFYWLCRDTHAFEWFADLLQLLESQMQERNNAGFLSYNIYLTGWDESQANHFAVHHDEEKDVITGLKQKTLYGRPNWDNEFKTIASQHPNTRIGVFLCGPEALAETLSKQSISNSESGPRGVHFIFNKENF
# [9] = target: NADPH oxidase 4 (Homo sapiens) (UniProt Q9NPH5); test: compounds shifting NOX4 Amplex Red fluorescence – cell-based, HEK293-NOX4, tetracycline-induced, NOX inhibitor project, primary screen (AID 1160); details: HEK293-NOX4, Amplex Red H2O2 fluorescence, 45 min; higher = more signal, called active from +8 up or from −8 down
# NADPH oxidase 4 (Homo sapiens), sequence (Q9NPH5 whole entry, looked up): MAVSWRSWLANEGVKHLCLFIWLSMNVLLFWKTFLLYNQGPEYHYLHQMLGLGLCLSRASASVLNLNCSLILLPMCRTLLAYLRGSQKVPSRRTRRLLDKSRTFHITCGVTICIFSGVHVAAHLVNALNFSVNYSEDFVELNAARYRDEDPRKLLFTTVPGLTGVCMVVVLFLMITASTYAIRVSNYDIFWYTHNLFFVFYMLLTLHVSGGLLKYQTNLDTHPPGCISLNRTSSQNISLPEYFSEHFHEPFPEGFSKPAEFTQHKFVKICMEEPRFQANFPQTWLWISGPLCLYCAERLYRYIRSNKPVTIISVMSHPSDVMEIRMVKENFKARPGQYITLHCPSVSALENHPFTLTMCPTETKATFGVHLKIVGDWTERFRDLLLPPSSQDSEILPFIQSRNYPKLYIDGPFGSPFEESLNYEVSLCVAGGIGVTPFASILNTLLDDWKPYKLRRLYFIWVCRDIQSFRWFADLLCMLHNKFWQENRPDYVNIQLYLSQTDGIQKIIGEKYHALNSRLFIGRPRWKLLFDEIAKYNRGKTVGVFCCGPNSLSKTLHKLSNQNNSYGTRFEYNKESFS
# [10] = target: NADPH oxidase 5 (Homo sapiens) (UniProt Q96PH1); test: compounds shifting NOX5 Amplex Red fluorescence – cell-based, HEK293-NOX5, NOX inhibitor project, primary screen (AID 1161); details: HEK293-NOX5, ionomycin, 45 min, higher = more signal
# NADPH oxidase 5 (Homo sapiens), sequence (Q96PH1 whole entry, looked up): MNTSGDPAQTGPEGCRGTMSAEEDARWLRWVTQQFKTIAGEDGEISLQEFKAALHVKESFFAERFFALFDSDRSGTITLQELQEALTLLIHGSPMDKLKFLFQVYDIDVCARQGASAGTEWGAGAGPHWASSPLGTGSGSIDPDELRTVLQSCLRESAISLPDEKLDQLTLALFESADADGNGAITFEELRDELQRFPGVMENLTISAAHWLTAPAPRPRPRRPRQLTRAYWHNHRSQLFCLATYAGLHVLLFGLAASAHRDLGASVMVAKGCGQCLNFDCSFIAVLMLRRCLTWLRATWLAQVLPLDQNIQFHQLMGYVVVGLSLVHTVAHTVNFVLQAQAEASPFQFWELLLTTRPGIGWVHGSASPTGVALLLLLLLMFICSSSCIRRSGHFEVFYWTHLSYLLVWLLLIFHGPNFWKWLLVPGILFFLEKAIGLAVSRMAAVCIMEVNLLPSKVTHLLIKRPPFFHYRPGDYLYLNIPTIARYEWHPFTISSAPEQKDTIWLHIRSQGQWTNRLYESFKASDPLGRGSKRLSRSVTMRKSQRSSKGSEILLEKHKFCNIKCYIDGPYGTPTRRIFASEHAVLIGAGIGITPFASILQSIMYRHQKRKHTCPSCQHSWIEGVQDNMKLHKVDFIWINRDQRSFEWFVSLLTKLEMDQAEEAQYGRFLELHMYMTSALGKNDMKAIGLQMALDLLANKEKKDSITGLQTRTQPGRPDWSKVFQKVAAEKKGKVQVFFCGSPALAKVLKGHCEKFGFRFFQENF
# [11] = compound effects on lung adenocarcinoma cell viability – A549, calcein-AM fluorescence, 48 h, basal, profiling panel (AID 1162); details: higher = more signal; note: test concentration not given here
# [12] = compound effects on differentiated 3T3-L1 adipocyte viability – cell-based, 3T3-L1 adipocytes, calcein-AM fluorescence, 48 h, basal, profiling panel (AID 1163); details: 3T3-L1 adipocytes viability, higher = more signal; note: test concentration not given here
# [13] = compound effects on hepatocellular carcinoma cell viability – HepG2, calcein-AM fluorescence, 48 h, basal, profiling panel (AID 1164); details: higher = more signal; note: test concentration not given here
# [14] = compound effects on multiple myeloma cell viability – MM1S, calcein-AM fluorescence, 48 h, basal, profiling panel (AID 1165); details: higher = more signal;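 note: viability of MM1S multiple myeloma cells under basal unstimulated conditions; test concentration not given here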
# [15] = calcein-AM signal in unstimulated myeloma cells – cell-based, calcein-AM fluorescence, 48 h, PK04 Diversity Set, profiling panel (AID 1166); details: RPMI8226 myeloma viability, higher = more signal;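 note: cells grown under basal conditions without added stimulus; test concentration not given here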
# [16] = JC-1 mitochondrial signal, unstimulated HepG2 cells – cell-based, JC-1 fluorescence, 24 h, 100 nL compound, profiling panel (AID 1167); details: HepG2 mitochondrial potential, higher = more signal; note: test concentration not given here
# [17] = JC-1 mitochondrial signal, unstimulated adipocytes – cell-based, JC-1 fluorescence, 3T3-L1 adipocytes, 24 h, 100 nL compound, profiling panel (AID 1168); details: JC-1 mitochondrial fluorescence, higher = more signal, called active from +8 up or from −8 down; note: test concentration not given here
# [18] = JC-1 mitochondrial signal, unstimulated myeloma cells – cell-based, JC-1 fluorescence, RPMI8226, 24 h, 100 nL compound, profiling panel (AID 1169); details: JC-1 mitochondrial potential fluorescence, higher = more signal; note: test concentration not given here
# [19] = JC-1 mitochondrial signal, unstimulated MM1S myeloma – cell-based, JC-1 fluorescence, 24 h, 100 nL compound, profiling panel (AID 1170); details: MM1S mitochondrial potential, higher = more signal; note: test concentration not given here
# [20] = resazurin metabolic signal in A549 cells – cell-based, resazurin fluorescence, 24 h, PK04 Diversity Set, profiling panel (AID 1171); details: A549 viability, higher = more signal, called active from +8 up or from −8 down; note: test concentration not given here
SMILES,z-score [1],composite z-score [2],z-score [3],z-score [4],z-score [5],z-score [6],z-score [7],z-score [8],z-score [9],z-score [10],z-score [11],z-score [12],z-score [13],z-score [14],z-score [15],z-score [16],z-score [17],z-score [18],z-score [19],z-score [20]
O=C1OCCC/C=C\[C@H]2OC34C=CCN(c5ccc6ccccc6c5)C(=O)[C@H]3N(CCCCCO)C(=O)[C@@H]4C12 (stereo not given in full),-0.829 (inactive),-0.147,0.29 (inactive),-0.0458 (inactive),-0.455 (inactive),-0.181 (inactive),-0.839,0.814 (inactive),-0.15 (inactive),1.58,0.0648,0.456,0.513,0.0795,-0.681,0.337,-0.318 (inactive),0.873,-0.505,0.123 (inactive)
COc1ccc(CCNC(=O)[C@@]2(c3ccc([N+](=O)[O-])cc3)CC(=O)N(CC34CC5CC(CC(C5)C3)C4)[C@@H]2c2ccc(CO)cc2I)cc1,0.655 (inactive),-0.223,16.3 (active),3.25 (inactive),3.61 (inactive),0.838 (inactive),3.37,0.675 (inactive),-4.2 (inactive),-3.66,-0.68,0.475,-1.36,-2.44,-3.68,2,0.1 (inactive),-0.973,-0.571,-2.16 (inactive)
CCCCN1CC=CC23O[C@@H]4/C=C\CCCOC(=O)C4[C@H]2C(=O)N(CCCCCO)[C@@H]3C1=O (stereo not given in full),-0.852 (inactive),-0.328,0.896 (inactive),0.481 (inactive),-0.765 (inactive),0.0625 (inactive),-0.782,1.07 (inactive),-0.18 (inactive),1.74,-0.234,1.14,-0.195,1.46,0.0001,-0.327,0.783 (inactive),0.163,-0.0801,0.356 (inactive)
O=C(O)[C@H](Cc1ccccc1)n1cc(-c2ccccc2)nn1,-0.695 (inactive),-0.144,-0.256 (inactive),0.216 (inactive),-0.564 (inactive),0.161 (inactive),0.473,-1.58 (inactive),0.283 (inactive),-0.837,-0.757,-0.853,-0.177,0.269,-0.157,-0.601,-0.0821 (inactive),0.666,0.348,-0.143 (inactive)
C=CCNC(=O)[C@H]1[C@@H]2C(=O)O[C@@H](c3ccccc3)[C@@H](c3ccccc3)N2[C@@H](c2ccc(O)cc2)[C@]12C(=O)Nc1ccc(C#CCCO)cc12,0.605 (inactive),0.117,5.56 (inactive),0.608 (inactive),-0.763 (inactive),0.443 (inactive),-0.0803,0.67 (inactive),-0.436 (inactive),0.603,0.838,-0.655,0.122,0.994,0.168,-0.757,0.651 (inactive),-0.873,-0.723,0.437 (inactive)
O=C(CS)NCCCCCNC(=O)[C@@H]1C[C@@H]2C(=O)NCC(=O)N2[C@@H]1c1ccc(O)cc1,1.6 (inactive),-0.101,0.802 (inactive),0.0605 (inactive),-0.194 (inactive),0.179 (inactive),-0.259,1.18 (inactive),-0.584 (inactive),1.67,0.347,0.136,-1.19,-0.403,-0.727,1.14,-0.00814 (inactive),0.852,0.158,-1.31 (inactive)
CCCCN1CC=CC23O[C@@H]4/C=C\CCCOC(=O)C4[C@H]2C(=O)N(CCCO)[C@@H]3C1=O (stereo not given in full),-0.0884 (inactive),0.0927,0.897 (inactive),0.611 (inactive),-0.746 (inactive),0.0888 (inactive),-0.207,1.59 (inactive),0.593 (inactive),2.02,-0.609,0.803,0.186,-0.614,-0.568,-0.795,1.19 (inactive),0.16,0.597,0.216 (inactive)
O=C1C2C=CC(C(O)c3ccc(F)cc3)N(Nc3ccc([N+](=O)[O-])cc3)C2C(=O)N1c1ccccc1 (stereo not given),-1.01 (inactive),0.129,19.7 (active),3.8 (inactive),0.721 (inactive),1.22 (inactive),-0.454,-0.95 (inactive),-2.96 (inactive),-1.91,-0.755,-0.376,0.679,-0.06,-0.313,-0.382,-0.287 (inactive),-0.403,-0.977,0.68 (inactive)
CS(=O)(=O)CCOC(=O)C1=CC(CCCO)=CC(C2CC2)N(Cc2cc3c(cc2Br)OCO3)C=C1C(=O)OCCS(C)(=O)=O (stereo not given),0.307 (inactive),0.131,3.83 (inactive),1.02 (inactive),0.106 (inactive),0.504 (inactive),0.404,-1.56 (inactive),-0.0814 (inactive),-1.11,1.25,0.385,0.862,-0.538,-0.246,3.31,0.262 (inactive),-0.41,-1.37,0.796 (inactive)
COc1ccc([Si](C)(C)[C@H]2[C@H](CCn3cc([C@H](O)c4ccccc4)nn3)O[C@@]3(C(=O)N(C)c4ccccc43)[C@@H]2C)cc1,0.294 (inactive),0.573,5.08 (inactive),1.5 (inactive),0.56 (inactive),0.866 (inactive),0.334,-0.0243 (inactive),0.0296 (inactive),-1.24,0.239,-0.233,0.132,-0.615,-1.79,-0.602,0.331 (inactive),-1.16,-0.396,0.32 (inactive)
O=C1C2C=CC(C(O)c3ccc4c(c3)OCO4)N(Nc3ccc([N+](=O)[O-])cc3)C2C(=O)N1c1ccccc1 (stereo not given),-0.81 (inactive),-0.101,18.1 (active),3.98 (inactive),1.4 (inactive),1.66 (inactive),-0.363,-1 (inactive),-3.31 (inactive),-2.1,-0.649,-1.09,0.199,0.259,-0.169,-0.941,-0.856 (inactive),0.575,-0.77,-0.0894 (inactive)
O=C1C2C=CC(C(O)C=Cc3ccc([N+](=O)[O-])cc3)N(n3cnnc3)C2C(=O)N1Cc1ccccc1 (stereo not given),-0.892 (inactive),0.406,4.59 (inactive),1.03 (inactive),0.956 (inactive),0.83 (inactive),-0.584,-0.526 (inactive),-0.711 (inactive),-0.3,-0.915,0.0646,-0.129,-0.232,-1.03,-1.07,-0.566 (inactive),0.646,-0.178,0.367 (inactive)
[N-]=[N+]=NCc1ccccc1C[C@@]1(C(=O)NCC(O)CO)N=C(c2ccc(OCCCO)cc2)O[C@@H]1c1ccccc1 (stereo not given in full),0.0346 (inactive),0.237,25.3 (active),16.3 (active),-1.11 (inactive),2.07 (inactive),-0.11,0.0842 (inactive),1.28 (inactive),2.5,-1.64,0.195,-3.17,-3.22,-1.82,-2.54,1.67 (inactive),-1.12,-0.123,-1.01 (inactive)
O=C1[C@H]2C=C(I)[C@H](C[C@@H]2OCCCCO)[C@@]12CO2,-0.989 (inactive),0.0437,1.01 (inactive),-0.171 (inactive),0.282 (inactive),-0.039 (inactive),0.764,-0.0538 (inactive),0.491 (inactive),-0.584,-0.292,-0.393,-0.66,-0.739,-0.954,-1.71,-0.431 (inactive),-1.13,-0.509,0.109 (inactive)
C=CCC(OC(C)=O)[C@@H]1[C@@H](N(Cc2cc3ccccc3o2)C(=O)Cc2ccc(OC)cc2)c2cc(OCCCO)ccc2N1C(=O)c1ccc2ccccc2c1 (stereo not given in full),-0.829 (inactive),-0.0252,2.31 (inactive),-0.0382 (inactive),1.17 (inactive),-0.0343 (inactive),0.559,-1.16 (inactive),-1.26 (inactive),1.14,0.0348,0.25,0.663,0.817,-0.668,1.4,-0.38 (inactive),-0.0277,1.11,-1.34 (inactive)
Cc1ccc(S[C@]2(C(=O)O)CC(=O)N(Cc3ccccc3C(F)(F)F)[C@@H]2c2ccc(CO)cc2I)cc1,-1.17 (inactive),0.737,6.52 (inactive),0.427 (inactive),0.591 (inactive),0.402 (inactive),0.0721,1.63 (inactive),-1.72 (inactive),1.12,0.0342,-0.217,-0.742,-3.22,-1.5,-1.06,-0.438 (inactive),-0.275,-1.48,0.834 (inactive)
[N-]=[N+]=NCc1ccccc1[C@H]1OC(c2ccc(OCCCO)cc2)=N[C@@]1(Cc1ccccc1)C(=O)N1CCCCC1,0.796 (inactive),0.0331,28.4 (active),23.2 (active),1.75 (inactive),1.77 (inactive),1.3,-3.54 (inactive),-0.919 (inactive),-1.28,0.562,-0.359,0.505,-0.085,-0.909,0.732,-0.677 (inactive),-0.931,-0.854,0.151 (inactive)
COc1cc2c(cc1O)C(c1cccs1)N(Cc1cccc(OC(F)(F)F)c1)CC2 (stereo not given),0.36 (inactive),-0.0999,8.07 (active),0.192 (inactive),0.112 (inactive),-0.751 (inactive),1.09,-4.69 (inactive),-2.74 (inactive),-4.1,-2.79,-0.0814,-2.37,-3.14,-4.49,-2.21,-0.019 (inactive),-0.774,-1.77,-1.98 (inactive)
